# Experimental data reported in ChEMBL document CHEMBL4513146, “CO-ADD screening of Karazin Kharkiv National University (Ukraine) compounds”.
# Entries with a potency or affinity are not part of this list.
# What was measured:
# Klebsiella pneumoniae = details: Concentration 32 ug.mL-1;; ASSAY_TEST Inhibition of Bacterial Growth; detection method Absorption (OD600); MEDIA CAMHB; plate type 384well; NBS; CORNING #3640; time 18 hr
# Candida albicans = details: Concentration 32 ug.mL-1; ASSAY_TEST Inhibition of Fungal Growth; detection method Absorption (OD530)
# Cryptococcus neoformans = details: Concentration 32 ug.mL-1; ASSAY_TEST Inhibition of Fungal Growth; detection method Resazurin; Absorption (OD600-OD570); plate type 384well; NBS; CORNING #3640
Structure (SMILES),Inhibition (Klebsiella pneumoniae) [%],Inhibition (Candida albicans) [%],Inhibition (Cryptococcus neoformans) [%]
O=C(Cn1nc2c(SCc3ccc(Cl)cc3)nccn2c1=O)N1CCN(c2ccccc2)CC1,2.24,4.87,-2.91
CCOc1ccccc1NC(=O)Cn1nc2c(SC3CCCCC3)nccn2c1=O,10.39,5.31,-21.42
COc1ccc(Cl)cc1NC(=O)CSc1nnc2c(=O)n(-c3ccccc3)ccn12,11.41,3.46,-20.14
CC1CC(C)CN(c2nccn3c(=O)n(CC(=O)NCc4ccccc4Cl)nc23)C1 (centres undefined),9.46,-0.66,-5.61
COc1ccccc1-n1ccn2c(SCC(=O)Nc3ccc(C)cc3Cl)nnc2c1=O,5.82,3.4,-11.35
CCc1ccc(NC(=O)Cn2nc3n(Cc4cccs4)c(=O)c4sccc4n3c2=O)cc1,9.1,35.62,-2.93
COc1ccc(NC(=O)Cn2nc3c4cc(-c5ccc(C)cc5)nn4ccn3c2=O)c(OC)c1,9.2,7.88,-29.92
CC(C)Sc1ccc2nn(CC(=O)Nc3ccc(Cl)cc3F)c(=O)n2n1,7.97,16.98,-18.57
Cc1nnc2c(=O)n(CC(=O)Nc3ccccc3Cl)c3ccccc3n12,0.78,1.36,-5.67
O=C(CSc1nnc2c(=O)n(-c3ccc(Br)cc3)ccn12)Nc1ccc(F)cc1,8.05,10.99,-11.61
CCc1nnc2c(S(=O)(=O)N(Cc3cccc(Cl)c3)c3ccccc3)cccn12,-7.54,2.13,-7.64
COc1cc(NC(=O)Cn2nc3ccc(C(=O)NCc4ccccc4)cn3c2=O)cc(OC)c1OC,1.38,5.58,-8.4
O=C(Cn1nc2nc(Nc3ccc(F)cc3)ccn2c1=O)Nc1cc(F)ccc1F,11.06,4.41,-6.4
COc1ccc(C)cc1NC(=O)Cn1nc2cc(C)nc(Nc3ccc(F)cc3)n2c1=O,2.21,2.84,-7.79
COc1ccccc1NC(=O)Cn1nc2c3cc(-c4ccc(C)c(C)c4)nn3ccn2c1=O,17.54,-1.16,-22.56
COc1cccc(-n2ccn3c(SCC(=O)Nc4cccc(F)c4)nnc3c2=O)c1,0.65,10.45,-5.71
COc1ccc(NC(=O)Cn2nc3c(SCc4ccc(Cl)cc4)nccn3c2=O)cc1,5.73,-0.37,-4.83
O=C(CSc1nnc2c(=O)n(-c3ccc(F)cc3)ccn12)N1CCN(c2ccccc2F)CC1,-3.8,5.18,-7.82
N#Cc1ccc(NC(=O)Cn2nc3c(SCc4ccc(Cl)cc4)nccn3c2=O)cc1,12.55,4.94,-19.24
O=C(Cn1nc2ccc(-c3ccccc3)nn2c1=O)Nc1cccc(Cl)c1,2.74,18.56,-15.44
Cc1[nH]c2ccccc2c1C(=O)CSc1nnc2c(=O)n(-c3ccccc3)ccn12,21.07,0.47,-10.08
COC(=O)c1ccc(CN(c2ccc(F)cc2)S(=O)(=O)c2cccn3c(C)nnc23)o1,11.43,3.23,-7.89
COc1ccc(-c2cc3c4nnc(SCC(=O)N(C)c5ccccc5)n4ccn3n2)cc1,5.6,32.67,-11.25
COc1ccc(N(Cc2cccc(Cl)c2)S(=O)(=O)c2ccc3nncn3c2)cc1,12.52,3.54,-3.69
Cc1cc2nn(CC(=O)Nc3ccccc3F)c(=O)n2c(Nc2ccc(F)c(C)c2)n1,9.21,7.27,-5.54
Cc1cccc(NC(=O)c2ccc3nnc(SCC(=O)Nc4ccc(Br)cc4)n3c2)c1,7.72,7.81,-6.93
COc1ccc(N(Cc2cccc(OC)c2)S(=O)(=O)c2ccc3nnc(C)n3c2)cc1,9.44,0.91,-1.64
O=C(Cn1nc2ccc(SCc3ccc(Cl)cc3)nn2c1=O)NC1CCCCC1,3.63,3.05,-27.33
